# Screening results as filed in PubChem.
# PrPC surface inh: inhibitors of human cell surface prion protein PrPC, primary screen, cell-based, TR-FRET | Major prion protein (Homo sapiens), P04156 | TR-FRET read-out | inhibition, % at 13.8 µM | 370,000 compounds, 0.43% hits; in the data active means inhibition above about 24%; further: 0% = median of the test wells and 100% = reference compound wells
# GDH-TPI inh: GDH-TPI coupling enzyme inhibitors, primary screen, artefact control for M. tuberculosis FBA inhibitor project, biochemical, absorbance, full deck | GDH-TPI coupled enzyme counterscreen, NADH absorbance | inhibition, % at 4.8 µM | 360,000 compounds, 1.2% hits | AID 588335, 2011; in the data active means inhibition above about 30%;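 further: 0% = DMSO wells and 100% = wells lacking the enzyme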
# FBA Mtb inh: Mtb FBA enzyme inhibitors, primary screen, biochemical, fluorescence, strain H37Rv | Fructose-bisphosphate aldolase (Mycobacterium tuberculosis (strain ATCC 25618 / H37Rv)), … | purified M. tuberculosis FBA, fluorescence read-out | inhibition, % at 1 µM | 360,000 compounds, 2.3% hits | AID 588726, 2011; in the data active means inhibition above about 27%;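 further: 0% = vehicle and 100% = reference inhibitor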
# RecA splice inh: Mtb RecA intein splicing inhibitors, primary screen, biochemical, fluorescence, HTS; AID 2221, 2009; inhibition, % (concentration not given with the values); cell-free RecA intein splicing; 290,000 compounds, 0.75% hits; Protein RecA (Mycobacterium tuberculosis (strain ATCC 25618 / H37Rv)), P9WHJ3; in the data active means inhibition above about 30%;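 further: 0% = vehicle wells and 100% = reference inhibitor control wells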
# BJeLR lethal: MLPCN primary cell-based screen for lethality selective to Ras in HRASV12 cells | BJeLR (HRASV12) viability, CellTiter-Glo ATP luminescence, 48 h | inhibition, % (test concentration not listed) | 300,000 compounds, 0.17% hits; in the data active means inhibition above about 50%
# PrPC confirm: confirmation of inhibitors of cell surface human prion protein, confirmation, cell-based, TR-FRET | shares compounds with PrPC surface inh | cell surface PrPC level | inhibition, % at 13.8 µM | 1,500 compounds, 65% hits; in the data active means inhibition above about 25%
# LD9 cytotox: cytotoxicity in LD9 cells, cytotoxicity control for cell surface PrPc inhibitor project, cell-based, luminescence, high throughput | shares compounds with PrPC surface inh | luminescence viability | inhibition, % at 13.8 µM | 1,500 compounds, 29% hits | AID 743201, 2013; in the data active means inhibition above about 9.5%
# An asterisk follows results filed as active; / = not tested or not shown. The list is not random: actives were taken first. Their share in the collection is about 4.2%.
SMILES,PrPC surface inh,GDH-TPI inh,FBA Mtb inh,RecA splice inh,BJeLR lethal,PrPC confirm,LD9 cytotox
Nc1[nH]c2cc(C(F)(F)F)ccc2c1C(=O)NC1CCCCC1,16.5,/,/,/,/,/,/
COC(=O)C1=C(C(=O)OC)C2OC1c1cc3ccccc3cc12,45.0*,-0.9,3.0,/,/,17.1,98.3*
CCOc1cc(/C=N/NC(=O)c2ccc(O)cc2)ccc1Oc1nc(Cl)ncc1F,-9.5,22.8,-2.4,5.1,-3.6,/,/
O=C1CCCCC1CCS(=O)(=O)NCc1ccccc1 (stereo unspecified),1.5,/,/,/,/,/,/
O=C(O)CSc1ncnc2sc3c(c12)CCCC3,29.6*,-3.1,7.9,1.4,-2.8,53.3*,-9.6
O=C(NCc1ccccc1)[C@H]1CCCN1C(=O)[C@H]1CCCN1C(=O)c1ccc(F)cc1,0.4,/,/,/,/,/,/
Cc1cc(Nc2cc(F)c(F)c(F)c2)cc(=O)n1-c1cc(F)c(F)c(F)c1,-6.9,/,/,/,/,/,/
CC(=O)Nc1sc2c(c1-c1nc3ccccc3s1)CCCN(C(C)C)C2,37.6*,/,/,/,/,30.2*,33.4*
COc1ccc(Cn2cc(CN3CC=CS3(=O)=O)nn2)cc1,-6.8,/,/,/,/,/,/
C#CCCCN([C@@H](CC(C)C)C(=O)OC)S(=O)(=O)c1ccc(F)cc1Br,4.2,/,/,/,/,/,/
COc1cc(OC)cc(-c2c(-c3cccs3)c3cc(-c4ccc(SC)cc4)ccc3n2C)c1,-0.3,8.8,-0.1,/,/,/,/
CCCCCCCCN1C(=O)[C@@H](CC(=O)NCCCOC)C[C@@]2(C(=O)OC)C1=C[C@H](C(C)C)O[C@@H]2C1CC1,4.8,/,/,/,/,/,/
COc1ccc(CN2C(=O)CSCCC2(C)c2nnnn2-c2c(C)cccc2C)cc1 (stereo unspecified),-3.3,/,/,/,/,/,/
CCOC(=O)c1c(C)n(-c2ccccc2)c2ccc(O)cc12,27.5*,-3.1,-1.8,-2.1,3.7,-2.2,-8.1
CCCCOc1ccc(Br)cc1CSC(=N)N,24.7*,3.5,-0.7,7.8,7.7,4.3,20.9*
O=C(NCc1ccc(Cl)cc1)c1cccc(NC(=O)c2ccccc2)c1,31.5*,7.2,-3.5,9.8,-26.2,27.3*,-1.6
C=CCNC(=O)c1ccc(Cn2c(=S)[nH]c3cc4c(cc3c2=O)OCO4)cc1,54.4*,4.4,1.3,-1.5,2.3,35.3*,7.7
CC(=O)C1=C(C)N(Cc2ccc(F)cc2)C(=S)NC1c1cccc(F)c1 (stereo unspecified),-1.4,/,/,/,/,/,/
Cc1cc2cc(CNC(=O)Nc3cccc(Cl)c3)ccc2n1C,35.4*,13.2,-1.9,-0.2,-4.5,44.0*,-1.6
CCOC(=O)[C@]12Cc3cc(OC)ccc3[C@H]1N(C1CCCCC1)C(=O)c1ccccc12,26.4*,/,/,/,/,41.6*,95.1*
CC(C)C[C@@H]1COc2cc(Br)ccc2S(=O)(=O)N1Cc1cn(CCC2OCCO2)nn1,4.0,/,/,/,/,/,/
NC(=O)CSc1nc2sc3c(c2c2ncnn12)CCCC3,47.2*,6.2,4.0,2.1,-13.5,47.4*,-4.2
Cc1csc(NC(=O)c2cc3c(s2)CCCC3)n1,26.2*,21.3,2.7,5.0,5.9,20.5,6.7
COCC(=O)Nc1nnc(-c2cccs2)s1,-0.8,24.5,22.6,4.1,6.4,/,/
COc1cccc(OC)c1NC(=O)OC1CCC12CCC(c1ccccc1)CC2 (stereo unspecified),2.1,/,/,/,/,/,/
SMILES,PrPC surface inh,GDH-TPI inh,FBA Mtb inh,RecA splice inh,BJeLR lethal,PrPC confirm,LD9 cytotox
Cc1ccc(N(CC(=O)N/N=C/c2cc(C)n(-c3ccccc3)c2C)S(C)(=O)=O)c(C)c1,-5.6,-1.3,-0.6,0.3,-3.6,/,/
COc1ccc2sc3ccccc3c(=O)c2c1OC,29.0*,11.3,1.4,-17.4,1.8,38.1*,-6.6
COC(=O)[C@]12C[C@H](CC(=O)NCCc3ccccc3OC)C(=O)N(Cc3cccc4ccccc34)C1=C[C@H](C(C)(C)C)O[C@@H]2C,7.9,/,/,/,/,/,/
COc1cc(NS(=O)(=O)c2ccc(C)cc2)c2ncccc2c1,50.9*,0.0,12.6,12.5,23.2,51.2*,69.1*
Cc1ccccc1CS(=O)(=O)Cc1ccc(C(=O)Nc2ccccc2C)o1,5.3,/,/,/,/,/,/
Cc1nc2cc(C(=O)N3CCN(C(=O)C(Cl)Cl)CC3)ccc2n1C1CCCC1,-0.1,/,/,/,/,/,/
Cc1cccc2c(=O)c(-c3ccc4c(c3)OCO4)c(NC(=O)c3ccco3)oc12,63.5*,5.7,-1.0,0.5,-0.7,66.5*,-6.8
O=C(c1cc(-c2ccccc2)on1)N1CCC(Oc2cccnc2)CC1,2.0,/,/,/,/,/,/
Nc1nc(NCCc2ccccc2)nc(NCc2ccccc2)c1[N+](=O)[O-],1.1,19.9,-3.7,-0.1,12.8,/,/
CCOc1ccccc1-c1n[nH]c(=S)o1,26.9*,-2.1,11.2,0.5,-7.2,25.1*,-6.7
O=C1NC2C(O)C(O)C(O)C(O)C2c2cc3c(c(O)c21)OCO3 (stereo unspecified),90.0*,6.9,1.2,/,/,99.8*,32.0*
CCCc1c(-c2ccc(F)cc2F)ncn1Cc1ccccc1OC,25.4*,/,/,/,/,7.4,9.0
Cc1cc2cc(CNS(=O)(=O)c3ccc4ccccc4c3)ccc2n1C,43.2*,13.5,1.0,5.7,3.5,37.0*,3.3
O=C(Nc1ccc(N2CCOCC2)cc1)c1cc2c(s1)CCCCC2,25.0*,1.9,-0.8,-0.5,2.1,12.4,11.9*
N#Cc1ccc(NC(=O)Nc2ccc(Cl)cc2)cc1,26.6*,-1.5,-1.6,4.3,12.3,32.4*,16.2*
CNC(=O)c1cccn(Cc2cc(C(F)(F)F)cc(C(F)(F)F)c2)c1=O,11.2,15.5,15.6,1.9,8.9,/,/
O=[N+]([O-])c1cccnc1S(=O)(=O)c1ccccc1,38.0*,1.9,1.2,-3.6,-0.9,-6.7,97.8*
C[C@@H]1CN([C@H](C)CO)S(=O)(=O)c2ccc(Br)cc2O[C@H]1CN(C)CC1CCOCC1,-5.2,/,/,/,/,/,/
O=C(Nc1ccc2c(c1)OCO2)c1cc(C2CCCCN2S(=O)(=O)c2ccccc2)on1 (stereo unspecified),47.2*,11.0,4.6,/,/,40.4*,-0.1
C(=N\Nc1nc2ccccc2[nH]1)/c1c[nH]c2ccccc12,33.2*,19.4,0.4,22.0,-3.0,5.3,3.9
